# Results: PubChem BioAssay (Tox21)
# Inconclusive results are not listed. Calls of active or inactive are those of the source. The call rests on the fitted dose curve; in most records, active means well fitted cell-killing curve with a large enough effect in the repeat runs; inconclusive means weak or mixed curves; inactive means flat fitted curve, though single readings scatter.
# Assay: qHTS RealTime-Glo MT Cell Viability Assay in HepG2 cells - 16 hour (AID 1224885); further: nearly all actives have a fitted effect of over 50% in size
# Settings: RealTime-Glo luminescence; series mostly up to 76.8 µM
# How it was run: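 HepG2 suspension premixed with RealTime-Glo reagents is plated at 600 cells per well and left 5 h at 37 C/5% CO2. Compounds in DMSO then go in, and bioluminescence reflecting viable cell number is recorded over 40 h.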
row,Structure (SMILES),outcome
1,CCCCCCCC[Si](OCC)(OCC)OCC,inactive
2,O=C(COCCOCCOCC(=O)Nc1c(I)cc(I)c(C(=O)O)c1I)Nc1c(I)cc(I)c(C(=O)O)c1I,inactive
3,CN=C(NC#N)NCCSCc1csc(N=C(N)N)n1,inactive
4,CCOc1ccc(NC(=O)OC(C)C)cc1OCC,inactive
5,CCCC(C)CC (stereo unspecified),inactive
6,Cc1ncc([N+](=O)[O-])n1CC(O)CCl (stereo unspecified),inactive
7,Cc1nc2ccccc2c(=O)o1,inactive
8,O=C1c2ccccc2-c2ccccc21,inactive
9,CN(C1CCCCC1)S(=O)(=O)c1ccccc1N,inactive
10,Cc1ccc2c(c1)c1c3n2CCNC3CCC1 (stereo unspecified),inactive
11,Cc1ccc(S(=O)(=O)NC(=O)NC2CCCCCCC2)cc1,inactive
12,CCCCC(CC)CNC(=O)CC(C)OC(=O)CCC(=O)O (stereo unspecified),inactive
13,COCC(=O)Nc1c(I)c(C(=O)NCC(O)CO)c(I)c(C(=O)N(C)CC(O)CO)c1I (stereo unspecified),inactive
14,CC(=O)OCCCc1ccccc1,inactive
15,O=S1(=O)CCCC1,inactive
16,CC(CC(=O)O)CC(C)(C)C (stereo unspecified),inactive
17,CC(C)(C)NCCO,inactive
18,c1ccc(CNc2ncnc3nc[nH]c23)cc1,inactive
19,O=C(O)C(=O)Nc1cccc(-c2nn[nH]n2)c1,inactive
20,CC(=O)OC(C)c1ccccc1 (stereo unspecified),inactive
21,CCOC(=O)C(=O)c1csc(NC=O)n1,inactive
22,CCCCCCCCCCCCCCCC(=O)NCCO,inactive
23,CC(C)(CO)[C@@H](O)C(=O)NCCCO,inactive
24,COc1cccc2sc(N)nc12,inactive
25,OC[C@@H](O)[C@H](O)[C@@H](O)[C@@H](O)CO,inactive
26,CCCCCCCCCCCCCCCCCCN(C)C,inactive
